# Measurements from PubChem BioAssay (EPA / NIEHS).
# Some structures have more than one record in an assay (separate samples or runs), and their calls can disagree. The source made the active and inactive calls. The calls were made as follows: active = hit-call score of the fitted dose curve at least 0.9, where 1 is the maximum; inactive = score below 0.9.
# Read-out: Interleukin-8 (IL8), CXCL8 (gene 3576)
# Test: BSK_3C_IL8: BioMAP Diversity Plus: 3C Assay for Interleukin-8 (IL8) Biomarker Activity (AID 2283020)
# Settings: primary human endothelial cells (HUVEC); actives raise or lower the signal
# Description: BSK_3C is a cell-based, multiplexed-readout assay that uses umbilical vein endothelium, a human vascular primary cell, with measurements taken at 24 hours after chemical dosing in a 96-well plate.BSK_3C_IL8 is an assay component measured in the BSK_3C assay. It measures IL-8 antibody related to regulation of gene expression using ELISA technology.Data from the assay component BSK_3C_IL8 was analyzed into 1 assay endpoint. This assay endpoint, BSK_3C_IL8, was analyzed with bidirectional fitting relative to DMSO as the negative control and baseline of activity. Using a type of binding reporter, gain or loss-of-signal activity can be used to understand changes in the signaling as they relate to the gene CXCL8. Furthermore, this assay endpoint can be referred to as a primary readout, because this assay has produced multiple assay endpoints where this one serves a signaling function. To generalize the intended target to other relatable targets, this assay endpoint is annotated to the cytokine intended target family, where the subfamily is interleukins.
# The levels of cell surface (or secreted, indicated by the prefix "s") biomarker endpoints were measured by ELISA. Overt cytotoxicity to cells in confluent adherent cultures (all systems other than the BT system) was assessed by measuring total protein levels using sulforhodamine B (SRB) staining in parallel cultures at the time of biomarker measurements, indicated as SRB endpoints. For proliferation assays for adherent cell types, individual cell types are cultured at sub-confluence and relative cell numbers quantified by SRB staining at time points optimized for each system (48 h: 3C and CASM3C systems; 72 h: BT and HDF3CGF systems; 96 h: SAg system). SRB was performed by staining cells with 0.1% SRB after fixation with 10% TCA and reading wells at 560 nm.Viability and proliferation of PBMC (T cells) was quantified by Alamar Blue reduction for the SAg and BT systems. For PBMC viability (referred to as PBMC Cytotoxicity within the assay endpoint names), cells were plated (75,000/well in a 96-well plate) and then chemical samples added for 1 h before addition of activators, SEB and TSST-1 (20 ng/mL final concentration each). Cells were incubated for 90 h. Then, Alamar Blue (20 uL/well) (Invitrogen, Cat DAL1100) was added for 6 h, and the plates were read with a fluorescence microplate reader at 546/580 nm (excitation/emission). For PBMC proliferation, cells were plated and activated as above but incubated for only 16 h prior to addition of Alamar Blue. Plates were read after 6 h.
SMILES,outcome,AC50
CCC(C)c1ccc(O)cc1 (stereo not given),inactive,
c1ccc(C2CO2)cc1 (stereo not given),inactive,
Clc1ccc(C(c2ccc(Cl)cc2)C(Cl)(Cl)Cl)cc1,,22.7 µM (active)
ClC1=C(Cl)C2(Cl)C3C(Cl)C=CC3C1(Cl)C2(Cl)Cl (stereo not given),,32.7 µM (active)
COP(=S)(OC)SCN1C(=O)c2ccccc2C1=O,inactive,
CCNS(=O)(=O)C(F)(F)C(F)(F)C(F)(F)C(F)(F)C(F)(F)C(F)(F)C(F)(F)C(F)(F)F,inactive,26 µM (active)
Cc1ccc(N=C=O)cc1N=C=O,inactive,
OCCCBr,inactive,
[O-][Cl+]O,inactive,
[Cl-].[Cl-].[Hg+2],,31.1 µM (active)
CCCSC(=O)N(CCC)CCC,inactive,
CCCCCCCCOC(=O)c1ccc(C(=O)OCCCCCCCC)c(C(=O)OCCCCCCCC)c1,inactive,
Clc1ccc(Cl)c(Cl)c1,inactive,
Cn1cc(-c2ccccc2)c(=O)c(-c2cccc(C(F)(F)F)c2)c1,inactive,
CC(C)(OOC(C)(C)c1ccccc1)c1ccccc1,,29.8 µM (active)
CCCCCOC(=O)c1ccccc1C(=O)OCCCCC,inactive,
CC(C)(C)OOC(=O)c1ccccc1,inactive,
CNC(=O)Oc1cccc2c1OC(C)(C)C2,inactive,
Clc1ccccc1Cl,inactive,
N#CC(Br)Br,inactive,

SMILES,outcome,AC50
O=C(N[C@H](c1ccccc1)[C@@H]1CN2CCC1CC2)c1c(Cl)ccc(C(F)(F)F)c1Cl,,19 µM (active)
CS(=O)(=O)NC(=O)c1cc(Oc2ccc(C(F)(F)F)cc2Cl)ccc1[N+](=O)[O-],inactive,
Brc1ccc(Oc2ccccc2)cc1,inactive,
COC(=O)Nc1nc2ccccc2[nH]1,inactive,
c1ccc2c(c1)-c1cccc3cccc-2c13,inactive,
CC(C)N(Cc1ccccc1)C(=O)C(C)(C)C,inactive,
Nc1ccc(N=Nc2ccccc2)cc1,inactive,
C1=Cc2cccc3cccc1c23,inactive,
c1ccc2c(c1)oc1ccccc12,inactive,
CC(C)(C)OOC(C)(C)CCC(C)(C)OOC(C)(C)C,inactive,
Oc1ccc2ccc3cccc4ccc1c2c34,,32.8 µM (active)
Cc1ccc(N)cc1,inactive,
CN(C)c1ccccc1,inactive,
CN(C)c1ccc(C(=O)c2ccc(N(C)C)cc2)cc1,,2.55 µM (active)
CCOC(=O)[C@]1(c2ccccc2)Oc2ccccc2[C@@H]1N,,20 µM (active)
CC(O)CCO (stereo not given),inactive,
O=Cc1ccco1,inactive,
O=C(Nc1ccccc1)c1ccccc1I,inactive,
O=P(OCCCl)(OCCCl)OCCCl,inactive,
